Dicer inh: human Dicer pre-microRNA cleavage inhibition | Q9UPY3 | cat-ELCCA pre-miR-21 Dicer processing, chemiluminescence; stronger effect = higher value | z-score at 25 µM | hit rate 6% among 47,000; in the data active = z-score above about 3, passing the limit was not always enough;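 also: plate controls were vehicle for no effect and no enzyme for full effect; higher signal means more uncleaved substrate so more Dicer inhibition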
An asterisk follows results filed as active. The entries come from a sample that favours hits as a whole.

SMILES | Dicer inh
CCCCc1c(O)nc(SCCN(C)C)n(-c2ccccc2)c1=O | 0.39
CCOC(=O)c1cnc(SCc2ccc(Cl)cc2)nc1N | -0.02
c1cc(-c2nc3ccccc3o2)nc(-c2nc3ccccc3o2)c1 | 0.28
Cc1ccc(S(=O)(=O)Nc2sc3c(c2C(=O)O)CCCC3)cc1 | -0.16
NC(=O)c1ccc(-c2ccc(C(N)=O)cc2)cc1 | -1.6
CCOC(=O)c1c(C)oc(-c2ccc(C)cc2)c1S(=O)(=O)Nc1cccc(C(F)(F)F)c1 | 0.35
c1cnc(N2CCN(Cc3ccc4c(c3)OCO4)CC2)nc1 | 0.47
CC(=O)Nc1ccc(NC(=O)CCCC(=O)O)cc1 | -2.4
CCOC(=O)c1c(OC)cccc1OC | -0.77
Cc1ccc(-c2nnc3c4ccccc4c(C)nn23)cc1S(=O)(=O)N1CCN(c2ccccc2)CC1 | 2.5
COc1ccc(NC(=O)CC(C)(C)Sc2ccc(Cl)cc2)cc1 | 0.97
Cc1cccn2c(=O)c(NC(=O)c3ccc(Cl)cc3)cnc12 | 0.05
CCOC(=O)c1sc(NC(=O)C(C)(C)C)c(C(=O)OCC)c1C | 0.97
COC(=O)c1ccccc1C(=O)c1ccc(Cl)cc1 | 1.1
Cc1ccc(CS/C(N)=N/N)cc1 | -2.7
COc1cc(CNc2nc3c(C)cc(C)cc3s2)ccc1O | 3.1*
COC(=O)c1ccc(S(=O)(=O)NNc2ncnc3cc(C(C)(C)C)sc23)n1C | 2.8
CC(C)c1ccc(C2C3CCc4ccccc4C3=NN2CCO)cc1 (configuration not stated) | 3.1*
COc1ccc(S(=O)(=O)N2CCSC2c2ccccc2OC)cc1 (configuration not stated) | 0.65
CCCC(=O)N(c1ccc2oc(=O)sc2c1)S(=O)(=O)c1ccc(C(=O)O)cc1 | -0.07
CCCCCC(C)n1[nH]c(=O)c2c(C)cc(=O)[nH]c21 (configuration not stated) | -5.1
Cc1ccc(S(=O)(=O)NC(C)(C)CO)cc1-c1nnc2c3ccccc3c(C)nn12 | 0.08
COc1ccc2nc(C)cc(Nc3ccccc3OC)c2c1 | 3.3*
S=C(Nc1ccccc1)Nc1ccc(C2CC2(Cl)Cl)cc1 (configuration not stated) | 0.72
Cc1nnc(SCc2ccccc2Cl)[nH]c1=O | 3*
SMILES | Dicer inh
Cc1ccc(-c2nc(N)sc2-c2ccccc2)cc1 | 3.1*
COC(=O)CSc1nc(C)cc(Oc2ccccc2)n1 | 3.7*
CC(C)(C)OC(=O)NC(COCc1ccccc1)C(N)=O (configuration not stated) | -0.63
C=CCOc1cccc(C(Nc2ccccn2)c2ccc3cccnc3c2O)c1 (configuration not stated) | 7.3
COc1ccc(-c2nc(CN3C(=O)c4ccccc4S3(=O)=O)no2)cc1 | -0.31
Cn1cnc(S(=O)(=O)Nc2ccc(C#N)cc2)c1 | -0.68
COc1ccc(Cl)cc1NC(=O)c1cnn2c1NC(c1ccco1)CC2C(F)(F)F (configuration not stated) | 3*
C=CCSc1nnc(-c2cc(OCC(F)(F)F)nc(OCC(F)(F)F)c2)n1Cc1ccco1 | -0.76
Cc1nc2c(cnn2-c2ccccc2)c(=O)n1/N=C/c1ccc(Cl)cc1 | 3.2*
CCN(CC)c1ccc(C2Nc3c(C)cccc3-c3cc(C)nn32)c(O)c1 (configuration not stated) | 0.45
CCOc1ccccc1-c1nc(-c2ccc(-c3cccc(OC)c3)nc2OC)no1 | 0.28
Cc1cc(C)n(S(=O)(=O)c2ccc(-c3ccccn3)s2)n1 | -1.2
O=C(NCCO)c1cc2ccccc2c(=O)s1 | 3.8*
CCOC(=O)c1c(NC(=O)c2ccco2)sc2c1CCC(CC)C2 (configuration not stated) | -3.1
O=c1c(Cc2ccc([N+](=O)[O-])cc2)c(-c2ccccc2)sc2ccccc12 | 3.6*
COc1ccc2c(c1)c(C(=O)CNc1nc(C)cs1)c(C)n2C | 1.6
CC(C)c1ccc(NC(=S)NN(C)C)cc1 | 2.9
C=CCn1c(-c2ccc(N)cc2)nc2ccccc21 | 1.5
O=C(O)CCCC(=O)Nc1nc2nccc(-c3ccccc3)n2n1 | -0.66
O=C(CSc1n[nH]c(-c2ccncc2)n1)c1c[nH]c2ccccc12 | 1.1
Cc1ccc2nc(-c3ccc(F)cc3)cn2c1 | -2.3
Cc1onc(-c2c(Cl)cccc2Cl)c1C(=O)N=S(C)(=O)c1ccc(C(F)(F)F)cn1 (configuration not stated) | -1.5
CSC(N)=Nc1cc(Cl)ccc1Cl | 2.2
CSc1ccc(CN2CCN(S(=O)(=O)c3ccccc3)CC2)cc1 | 2.4
NC1=NC(c2ccncc2)n2c(nc3ccccc32)N1 (configuration not stated) | 0.89
SMILES | Dicer inh
CCOC(=O)C1=C(C)NC2=C(C(=O)CC(c3ccc(Cl)cc3)C2)C1c1ccc(N(C)C)cc1 (configuration not stated) | 1.7
CCc1c(OS(=O)(=O)c2ccc(Br)cc2)c2ccccc2n(C)c1=O | -0.78
COc1ccccc1C1SCCN1S(=O)(=O)c1ccc(Cl)cc1 (configuration not stated) | 1.2
Cc1cc(C)nc(SCC(=O)n2c(C)c(C)c3ccccc32)n1 | 1.3
CCOc1ccc(C2C(C(=O)OC(C)C)=C(C)NC3=C2C(=O)CC(c2ccccc2)C3)cc1 (configuration not stated) | 2.3
CCCCN(CCCC)C(=O)c1sc2nc(N3CCOCC3)c3c(c2c1N)CC(C)(C)OC3 | -0.09
CN1CN=C2SC(CO)(CO)C(=O)N2C1 | -0.21
CCCCCOC(=O)C1=C(C)NC2=C(C(=O)CC(C)(C)C2)C1c1ccc(OC(C)=O)cc1 (configuration not stated) | 1.8
CC(=O)N1c2ccccc2CC1S(=O)(=O)O (configuration not stated) | -1.3
COc1ccc(N=Nc2c(O)c(O)cc3ccccc23)cc1 | 2.3
CC1=C(C(=O)Nc2ccccc2)S(=O)CCO1 (configuration not stated) | 3.3*
Cn1[nH]c(Nc2ccccc2Cl)c(N=Nc2ccccc2)c1=O | -0.91
CCOc1ccc(-n2c(O)cnc2Nc2nc(C)cc(C)n2)cc1 | 1.3
C/C(Cc1nsc(Nc2ccccc2)n1)=N\Nc1cc(Cl)ccc1Cl | -0.5
C/C(=C\C#N)NC(=O)c1nccnc1C(=O)O | 4.6*
O=C(CCC1CCCC1)N1CCN(S(=O)(=O)c2ccc3ccccc3c2)CC1 | 3.1*
NC(=O)Cc1nc(-c2ccc(Br)cc2)cs1 | 3.2*
Cc1ccc(CN2C(=O)C3C(c4ccccc4Cl)OC4(C(=O)c5ccccc5C4=O)C3C2=O)cc1 (configuration not stated) | 0.24
CCOCCOC(=O)C1=C(C)NC2=C(C(=O)CC(c3ccccc3)C2)C1c1ccccc1OCC (configuration not stated) | 2.6
CCCCN1C(=O)C(O)(CC(=O)c2ccc(C)s2)c2cc(Br)ccc21 (configuration not stated) | 2.3
O=C(O)C12CC3CC(C1)CC(C(F)(F)C(F)C(F)(F)F)(C3)C2 (configuration not stated) | -0.47
Cn1c(=O)c2c(ncn2CC(=O)N2CCCC2)n(C)c1=O | -0.45
O=C(O)COCC(=O)Nc1ccc(C(F)(F)F)cn1 | -1.6

Screens from PubChem BioAssay.
